Compound activity from PubChem.
Pf growth 48h: inhibits P. falciparum growth in the first generation, 48 h. 310,000 compounds, 5.9% hits. P. falciparum luciferase growth in erythrocytes, 48 h. AID 504832. Potency, µM (highest dose often 28.7 µM), actives largely listed as inhibitors
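Erythrocytes infected with P. falciparum carrying an integrated firefly luciferase reporter (2% hematocrit, 0.1% parasitemia final) were exposed to compounds in RPMI 1640 with 0.5% Albumax at 37 C, 5% CO2. Growth inhibition was scored as reduced luminescence.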
Pf growth 96h: P. falciparum growth inhibition at 96 hour, primary screen for plastid delayed-death inhibitors; P. falciparum luciferase reporter growth, 96 h; Potency, µM (titrated, usually from 28.7 µM), hits mostly inhibitors; 320,000 compounds, 6.9% hits
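P. falciparum expressing integrated firefly luciferase grown in erythrocytes (2% hematocrit, 0.05% parasitemia final) with compounds for 96 hours at 37 C, 5% CO2. Growth inhibition read as loss of luminescence after adding luciferase detection reagent.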
Cycloheximide cs: affects cycloheximide protein synthesis inhibition readout, counter-screen. cell reporter, cycloheximide protein synthesis inhibition counterscreen. max response, %. 300,000 compounds, 12% hits; in the data active = max response mostly above about 13%, no sharp cut-off; inactive = mostly below about 14%; also: read at 38.3 µM for the half of the compounds with a filed dose
NS1 function inh: blocks influenza NS1 protein function; Potency, µM (series often up to 46.1 µM); 270,000 compounds, 0.4% hits; calls by dose curve; also: actives are rising curves; nearly all actives have a fitted effect of over 50% in size
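Recovery from NS1-induced slow growth read by OD600 in budding yeast switched to galactose assay medium (pH 6.0, -URA) at 1:100 dilution. Compound 23 nl per well; the matching strain lacking NS1 serves as control.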
Sm TGR inh: S. mansoni TGR enzyme inhibition; Q962Y6; purified TGR, DTNB reduction, TNB absorbance 405 nm; Potency, µM (top dose mostly 114 µM), actives largely listed as inhibitors; 360,000 compounds, 3% hits; AID 485364; also: nearly all actives have a fitted effect of over 60% in size
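TGR 20 nM + NADPH 100 uM (dispensed conc.), cpd preinc 15 min RT; start with NADPH (500 uM addition) then DTNB (15 mM addition). Kinetic TNB absorbance, 405 nm filter. Four-parameter Hill fit across titration.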
Shiga inhibitor: Shiga toxin inhibition | Vero cells, Shiga toxin protein synthesis inhibition reporter | inhibition, % at 38.7 µM | 290,000 compounds, 9.2% hits | AID 2315; in the data active = inhibition mostly above about 28%, no sharp cut-off; inactive = mostly below about 43%
Hits are given with their value; – = inactive; ? = inconclusive; · = not tested or not shown; + = active, no number; [ ] = remark or other dose. Most compounds without a hit are left out; they make up all but 21% or so of the library. Unless noted, calls follow the shape of the dose curve; as a rule, active = well fitted curve in the direction sought with a large enough effect; inconclusive = small, poorly fitted or top-dose-only effect, or another doubt; inactive = no such curve, though single readings can be large; an effect the other way counts as inactive or inconclusive.

SMILES	Pf growth 48h	Pf growth 96h	Cycloheximide cs	NS1 function inh	Sm TGR inh	Shiga inhibitor
COc1ccc(CCC(=O)N2CCN(S(=O)(=O)c3ccc(OC(F)(F)F)cc3)CC2)cc1	9.3µM	12µM	·	·	–	·
CC(/C=N/n1c(-c2cccnc2)n[nH]c1=S)=C\c1ccco1	–	–	–	–	40µM	–
CCN(CC)S(=O)(=O)c1cccc(-c2nnc(SCCCC(=O)c3ccc(F)cc3)o2)c1	9.3µM	–	–	–	–	–
CC(=O)c1ccc(NC(=S)Nc2cccc(Cl)c2C)cc1	–[5.75 µM]	–	–	·	35.5µM	–
Cc1ccc(C)c(Cc2c(C)nc3c(C(=O)NCc4ccc5c(c4)OCO5)cnn3c2C)c1	·	10µM	–	–	–	–
COc1ccc(CN=Cc2c(O)[nH]c3ccccc23)cc1	–	–	26.9	·	–	25.2
O=C(CN1C(=O)C2CCCCC2C1=O)Nc1nc(-c2ccccn2)cs1 (stereo not given)	·	?	–	–	–	–
CC(C)NC(=O)COc1coc(CN2CCN(Cc3ccccc3)CC2)cc1=O	–	?	–	–	–	–
COc1ccc(-c2cc3c(=O)n(CC(=O)NCCCN4CCC(Cc5ccccc5)CC4)ncn3n2)cc1	–	–	23	–	–	45
O=C(NCc1ccccn1)Nc1ccc(Br)cc1	–	1.65µM	12.5	–	–	28.8
COc1ccc(/C(C)=N/N2C(=O)c3ccccc3NC2c2ccc(O)c(OC)c2)cc1 (stereo not given)	–	–	13.8	–	–	32.8
N#Cc1ccc(OCC(=O)N2CCN(S(=O)(=O)c3cccc(Cl)c3)CC2)cc1	?	9.3µM	·	·	–	·
CCCN1C(=O)c2ccc(C(=O)Nc3cc(C)on3)cc2C1=O	–	–	–	–	–	–
CCOC(=O)c1c(NC(=O)COc2ccccc2OCC)sc2c1CC(C)(C)NC2(C)C	?	11.7µM	·	·	–	·
CCCSCCCNC(=O)c1ccc2c(c1)sc1nc(-c3ccc(OCC)cc3)cn12	·	·	·	·	–	·
CCn1cc(C(=O)O)c(=O)c2cc(F)c(N3CCN(C(=S)NC(=O)c4ccccc4F)CC3)cc21	4.1µM	6.6µM	–	–	–	–
Cc1sc2ncnc(NCC(c3ccccc3)N(C)C)c2c1C (stereo not given)	–	?	–	–	–	–
O=C(CSc1ncn[nH]1)Nc1ccc2c(c1)OCCO2	·	–	–	–	–	–
COc1ccc(S(=O)(=O)NCC(c2ccco2)S(=O)(=O)c2cccs2)cc1C (stereo not given)	·	·	·	·	0.1µM	·
COc1ccc(Cc2nnc(NC(C)=O)s2)cc1	–	?	–	–	–	–
Cc1cc(C(=O)N/N=C2\CC(=O)c3ccccc32)c(C)n1-c1ccc(F)cc1	4.65µM	2.33µM	22.5	–	35.5µM	41.1
O=C(Nc1ccc(F)cc1)Nc1cnccn1	–	–	13.3	–	?	–
O=C1CN(C(=O)/C=C/c2cccc(Cl)c2)c2ccccc2N1	?	?	–	–	–	–
O=C(O)c1cccc(N2C(=O)C3CC=C(Cl)CC3C2=O)c1 (stereo not given)	·	10µM	–	–	–	–
CCOC(=O)c1c(C)c(C(=O)NCCc2ccc(OC)cc2)c(C)n1CC	·	·	·	·	22µM	·
SMILES	Pf growth 48h	Pf growth 96h	Cycloheximide cs	NS1 function inh	Sm TGR inh	Shiga inhibitor
CCC(=O)N1c2ccccc2CC1C(=O)NCc1ccccc1Cl (stereo not given)	·	·	·	·	–	·
COc1ccc(C(=O)N2CCc3cc(OC)c(OC)cc3C2)cc1OC	–	?	–	–	–	–
COc1ccc(-c2nc3ccccn3c2CN2CCN(c3ccccc3F)CC2)cc1	?	?	–	–	–	–
O=C(NCCCSc1ccccc1)c1cc(Cl)ccc1O	?	11.7µM	–	–	–	–
COc1ccc(C(Cl)=C(c2ccc(OC)cc2)c2ccc(OC)cc2)cc1	9.3µM	?	–	–	–	–
Cc1cc(C(=O)C(C)Sc2cccc[n+]2[O-])c(C)n1-c1ccc(Cl)cc1 (stereo not given)	–	12µM	10	–	?	–
CCOC(=O)C1CCN(CC(O)COc2ccc(S(=O)(=O)N3CCCC3)cc2[N+](=O)[O-])CC1 (stereo not given)	8.3µM	?	·	·	–	·
Cc1ccc(S(=O)(=O)CC(=O)c2ccc3c(c2)OCCO3)cc1	–	–	45	–	–	82
COc1ccc(-c2c(-c3ccc(O)cc3O)n[nH]c2C(F)(F)F)cc1	?	–	–	–	–	–
COc1ccccc1/C=C/C(=O)N1CCC(c2ccccc2)C1 (stereo not given)	–	–	52.5	–	–	71.3
O=C(Cc1c(F)cccc1Cl)Nc1ccccn1	–	?	–	–	–	37
CSc1cccc(NC(=O)Nc2ccc(Cl)cc2)c1	?	?	–	–	–	–
CC(C)c1ccc2occ(CC(=O)Nc3ccccc3Cl)c2c1	·	·	·	·	–	·
CCOC(=O)CCS(=O)(=O)c1nc(-c2ccccc2)cc(C(F)(F)F)n1	–	·	–	–	28.2µM	–
Oc1ccc(Cl)cc1Cc1ccccc1	11µM	7.6µM	·	·	·	·
CCOc1ccc(C(=O)Nc2cccc(C(=O)O)c2)cc1Cl	–	–[5.75 µM]	38	·	–	59
CCOC(=O)c1ccccc1NC(=O)c1c2c(nc3ccccc13)C(=O)N(C1CCCCC1)C2	·	·	·	·	–	·
COC(=O)c1cc2c(s1)-c1ccccc1CC2	–	–	62	–	–	+
CCOC(=O)C1CCCN(C(=O)c2ccc(CS(=O)(=O)Cc3ccccc3C)o2)C1 (stereo not given)	–	–	–	?	28.2µM	–
O=C(NC1CC2CCC(C1)N2Cc1ccccc1)c1ccccc1Br (stereo not given)	–	–	–	–	–	–
CC(C)(CO)[C@@H](O)C(=O)NCCC(=O)O	–	–	·	·	–	·
O=C(CSc1nnc(-c2ccncc2)o1)NC1C2CC3CC(C2)CC1C3 (stereo not given)	?	?	–	–	–	–
Cc1ccc(-c2nnc(N3CCN(C(=O)COc4cccc(C)c4)CC3)c3ccccc23)cc1	8.3µM	13µM	–	–	–	–
COc1ccc(C(CC(=O)N2CCOCC2)c2c(OC)cc(OC)c3c(-c4ccccc4)cc(=O)oc23)cc1 (stereo not given)	10µM	?	–	–	–	–
Cc1ccc(CNS(=O)(=O)c2ccc3c(c2)CCN3C(=O)C2CCC2)cc1	–	13µM	–	–	–	–
SMILES	Pf growth 48h	Pf growth 96h	Cycloheximide cs	NS1 function inh	Sm TGR inh	Shiga inhibitor
Cc1ccc2c(c1)C1CN(C)CCC1N2C(=O)c1ccco1 (stereo not given)	–	·	–	?	–	–
CN(C)S(=O)(=O)c1ccc(NC(=O)CN2CCN(c3ccccn3)CC2)cc1	–	–	–	–	–	–
Cc1ccc(OCCn2cc(C(=O)O)c3ccccc32)cc1	–	–	–	·	–	–
CC(=O)Nc1ccc2nc(C)n(Cc3ccc(Cl)cc3)c(=O)c2c1	–	–	28	–	–	53
Cc1ccccc1SCCNC(=O)c1ccccc1Br	–	?	43	–	–	99
CSc1nnc(C(C)c2ncc(C(F)(F)F)cc2Cl)n1C (stereo not given)	–	–	–	–	–	–
